PLCg1 inh: PLC-gamma1 (human) inhibition, primary screen; purified PLC-gamma1, fluorogenic substrate, fluorescence; inhibition, % at 12.2 µM; actives 0.84% (n = 370,000); AID 720700; in the data active = inhibition above about 9.5%
Target sequence (P19174 whole entry, looked up): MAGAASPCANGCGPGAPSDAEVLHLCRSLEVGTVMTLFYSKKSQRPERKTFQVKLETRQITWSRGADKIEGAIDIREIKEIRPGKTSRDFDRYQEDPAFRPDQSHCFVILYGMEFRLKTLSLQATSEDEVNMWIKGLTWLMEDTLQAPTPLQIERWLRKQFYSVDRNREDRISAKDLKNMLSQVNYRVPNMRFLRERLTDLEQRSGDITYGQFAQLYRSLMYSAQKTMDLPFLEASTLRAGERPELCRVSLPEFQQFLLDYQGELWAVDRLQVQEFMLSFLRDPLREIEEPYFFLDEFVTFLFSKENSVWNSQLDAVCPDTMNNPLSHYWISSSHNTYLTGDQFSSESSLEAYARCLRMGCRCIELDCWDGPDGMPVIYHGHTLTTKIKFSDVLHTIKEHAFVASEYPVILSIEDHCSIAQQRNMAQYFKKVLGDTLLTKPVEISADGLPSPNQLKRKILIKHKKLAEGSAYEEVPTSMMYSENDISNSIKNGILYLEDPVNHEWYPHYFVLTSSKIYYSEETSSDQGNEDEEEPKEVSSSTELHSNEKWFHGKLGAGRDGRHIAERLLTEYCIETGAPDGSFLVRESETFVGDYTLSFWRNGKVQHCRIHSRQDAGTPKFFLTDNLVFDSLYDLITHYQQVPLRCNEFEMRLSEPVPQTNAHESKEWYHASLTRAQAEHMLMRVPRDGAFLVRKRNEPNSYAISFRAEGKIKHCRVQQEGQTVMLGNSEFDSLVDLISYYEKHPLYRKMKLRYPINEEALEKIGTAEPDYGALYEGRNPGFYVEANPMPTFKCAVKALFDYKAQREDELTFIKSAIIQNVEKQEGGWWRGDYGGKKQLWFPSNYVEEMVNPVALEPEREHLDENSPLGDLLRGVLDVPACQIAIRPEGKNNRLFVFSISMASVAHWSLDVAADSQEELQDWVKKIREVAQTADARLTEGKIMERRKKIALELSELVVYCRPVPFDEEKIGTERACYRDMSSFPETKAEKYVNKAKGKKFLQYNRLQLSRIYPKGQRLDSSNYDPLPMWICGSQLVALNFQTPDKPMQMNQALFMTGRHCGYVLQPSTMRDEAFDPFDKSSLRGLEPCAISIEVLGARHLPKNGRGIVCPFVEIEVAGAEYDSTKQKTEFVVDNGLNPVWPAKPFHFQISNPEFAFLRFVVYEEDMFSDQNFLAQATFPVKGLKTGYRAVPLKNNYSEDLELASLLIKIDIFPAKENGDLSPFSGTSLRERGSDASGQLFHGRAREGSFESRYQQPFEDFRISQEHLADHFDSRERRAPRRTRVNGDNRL
ADAM10 inh: inhibitors of human ADAM10; O14672; recombinant ADAM10, EDANS/DABCYL FRET peptide cleavage, 3 h; inhibition, % at 7 µM; actives 0.62% (n = 370,000); AID 720582;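 active = inhibition above a per-campaign cutoff equal to the mean of compounds falling between control-based bounds plus 3 SD, cut at about 20% in these data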;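 note: 0% = DMSO wells while the 100% control is not disclosed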
PLC-beta3 inh: inhibitors of human phospholipase C beta3; Purified PLC-beta3, fluorogenic substrate, fluorescence; inhibition, % at 12.2 µM; actives 0.18% (n = 370,000); in the data active = inhibition above about 11%;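 note: 0% = median of compound wells on plate and 100% = full blocker control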
ADAM17 inh: inhibitors of human ADAM17; actives 0.83% (n = 370,000); inhibition, % at 6.95 µM; recombinant ADAM17, EDANS/DABCYL FRET peptide cleavage; AID 720648; P78536;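 active = inhibition above the mean of compounds lying between control limits plus 3 SD, set per campaign, cut at about 8.5% in these data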;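 note: 0% = DMSO-only wells as the low control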
proKLK7 act: activates the human kallikrein-7 zymogen; P49862; purified proKLK7, EDANS-DABCYL substrate fluorescence; 100% is mature enzyme control, 0% vehicle; activation, % at 7 µM; actives 0.9% (n = 370,000);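 active = activation above the mean of all tested compounds plus 3 SD, computed per campaign excluding outliers beyond control limits, cut at about 13% in these data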
sPLA2-III inh: Blocks human group III sPLA2 activity. Q9NZ20. QFRET BODIPY PC-A2 liposome hydrolysis, fluorescence. inhibition, % at 12.2 µM. actives 0.56% (n = 370,000);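 active = inhibition above mean plus 3 SD of compounds lying within the high and low control bounds, cut at about 19% in these data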;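 note: 0% = median of test compound wells and 100% = no enzyme DMSO wells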
ADAM10 confirm: human ADAM10 inhibition, confirmation. shares compounds with ADAM10 inh. ADAM10 QFRET peptide cleavage, EDANS fluorescence. inhibition, % at 6.95 µM. actives 1% (n = 2,100);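 active = inhibition above about 20% chosen separately for each screening run, limit read from the data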;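 note: 0% = DMSO wells and 100% = marimastat wells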
ADAM17 ctr: counter-screen for ADAM10 exosite inhibitors: inhibitors of human ADAM17 | shares compounds with ADAM10 inh | ADAM17 QFRET peptide cleavage, EDANS fluorescence | inhibition, % at 6.95 µM | actives 0.5% (n = 2,100) | AID 743214;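 active = mean triplicate inhibition above the solvent-only control wells' mean plus 3 SD, cut at about 12% in these data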;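 note: 0% = DMSO wells and 100% = marimastat wells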
ADAM10 ctr: counter-screen for ADAM17 exosite inhibitors: inhibitors of human ADAM10; shares compounds with ADAM17 inh; recombinant ADAM10, EDANS/DABCYL FRET peptide cleavage, 3 h; inhibition, % at 6.95 µM; actives 47% (n = 2,900);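 active = mean inhibition over the triplicate runs exceeds the activity threshold set in the earlier primary screen, cut at about 20% in these data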;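 note: 0% = DMSO wells and 100% = marimastat wells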
ADAM17 confirm: human ADAM17 inhibition, confirmation; AID 743257; recombinant ADAM17, EDANS/DABCYL QFRET peptide cleavage; shares compounds with ADAM17 inh; actives 65% (n = 2,900); inhibition, % at 6.95 µM;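 active = mean inhibition across replicates above the hit cutoff set in the primary screen, cut at about 8.5% in these data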;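 note: 0% = DMSO wells and 100% = marimastat wells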
* hit, by the source's call. Most compounds without a hit are left out; they make up all but 3.4% or so of the library.

Screening CC1(C)CC(=O)C2=C(C1)OC(N)=C(C#N)C2c1ccccc1 (stereo unspecified) returned PLCg1 inh -1.6, ADAM10 inh -5.8, PLC-beta3 inh -3.6, ADAM17 inh -1.3, proKLK7 act -0.2 and sPLA2-III inh -2.2.
`CCCCN(C(=O)CCN1C(=O)C2CC=CCC2C1=O)c1c(N)n(CCCC)c(=O)[nH]c1=O` (stereo unspecified) gave PLCg1 inh 3.7, ADAM10 inh -2.7, PLC-beta3 inh -5.7, ADAM17 inh -3.5, proKLK7 act 0.1 and sPLA2-III inh 5.2.
CN(C)c1ccc(C(CNC(=O)COc2ccc(Cl)cc2)N2CCCC2)cc1 (stereo unspecified) was read as PLCg1 inh -2.6, ADAM10 inh -10.1, PLC-beta3 inh -9.3, ADAM17 inh -4.3, proKLK7 act 0.5 and sPLA2-III inh 7.8.
NC(=O)CC(NC(=O)c1ccc(Br)cc1)c1ccc(N2CCCCCCC2)c([N+](=O)[O-])c1 (stereo unspecified) was read as PLCg1 inh 6.5, ADAM10 inh 22.6*, PLC-beta3 inh 3.7, ADAM17 inh 10.5*, proKLK7 act 0.4, sPLA2-III inh 0.1, ADAM10 confirm 5.4, ADAM17 ctr 1.3, ADAM10 ctr 22.0* and ADAM17 confirm 12.2*.
Screening Cc1ccc(S(=O)(=O)NN2C(=O)c3ccccc3NC2c2cccc(O)c2)cc1 (stereo unspecified) returned PLCg1 inh -55.4, ADAM10 inh -72.0, PLC-beta3 inh -61.4, ADAM17 inh -27.0, proKLK7 act 5.0 and sPLA2-III inh -3.7.
For CCOC(=O)c1c(C)[nH]c(C)c1S(=O)(=O)N1CCN(c2cccc(C)c2)C(C)C1 (stereo unspecified) the results were PLCg1 inh -3.0, ADAM10 inh 20.2*, PLC-beta3 inh -3.0, ADAM17 inh 9.1*, proKLK7 act -0.1, sPLA2-III inh -13.2, ADAM10 confirm 0.8, ADAM17 ctr 0.0, ADAM10 ctr 11.3 and ADAM17 confirm 6.0.
For CCC[C@H]1[C@@H](OC(=O)NCc2ccc(OC)c(OC)c2)CC[C@@]23CCCN2C(=O)CCC[C@@H]13 the results were PLCg1 inh 0.2, ADAM10 inh -2.8, PLC-beta3 inh -0.5, ADAM17 inh -3.1 and sPLA2-III inh -1.7.
For CC1CC(C)(C)NC(=S)N1CC(=O)NCc1ccc(Cl)cc1 (stereo unspecified) the results were PLCg1 inh 0.6, ADAM10 inh -5.0, PLC-beta3 inh 1.7, ADAM17 inh -0.5, proKLK7 act 0.6 and sPLA2-III inh 14.9.
CCc1ccc(NC(=O)C(C)OC(=O)c2ccc(NS(=O)(=O)c3ccc(C)c([N+](=O)[O-])c3)cc2)cc1 (stereo unspecified) was read as PLCg1 inh 3.6, ADAM10 inh 28.7*, PLC-beta3 inh 2.8, ADAM17 inh 11.8*, proKLK7 act -0.3, sPLA2-III inh -109.6, ADAM10 confirm 4.5, ADAM17 ctr 1.1, ADAM10 ctr 27.2* and ADAM17 confirm 17.5*.
Cc1ccc(C(=O)Nc2nnc(NC(=S)Nc3ccccc3)s2)cc1 was read as PLCg1 inh -22.5, ADAM10 inh 23.7*, PLC-beta3 inh -45.1, ADAM17 inh 9.2*, proKLK7 act -0.7, sPLA2-III inh 5.4, ADAM10 confirm 12.2, ADAM17 ctr 3.5, ADAM10 ctr -8.7 and ADAM17 confirm 3.2.
For Cc1cc(C(=O)OC(C(=O)Nc2cccc(C(F)(F)F)c2)c2ccccc2)c(C)o1 (stereo unspecified) the results were PLCg1 inh 2.6, ADAM10 inh 30.1*, PLC-beta3 inh 5.1, ADAM17 inh 15.9*, proKLK7 act 0.7, sPLA2-III inh -43.2, ADAM10 confirm 7.3, ADAM17 ctr 2.5, ADAM10 ctr 38.2* and ADAM17 confirm 24.5*.
Screening CC1(c2ccccc2Br)NC(=O)N(CC(=O)N2CCc3ccccc3C2)C1=O (stereo unspecified) returned PLCg1 inh 8.2, ADAM10 inh -11.1, PLC-beta3 inh -1.1, ADAM17 inh 4.3, proKLK7 act 0.1 and sPLA2-III inh -9.5.
For COC(=O)c1cc(NS(=O)(=O)c2ccc(N3CCC(C)CC3)c([N+](=O)[O-])c2)cc(C(=O)OC)c1 the results were PLCg1 inh 8.8, ADAM10 inh 28.1*, PLC-beta3 inh 4.7, ADAM17 inh 13.0*, proKLK7 act -0.3, sPLA2-III inh -1.1, ADAM10 confirm 5.5, ADAM17 ctr 2.6, ADAM10 ctr 25.7* and ADAM17 confirm 16.7*.
For CCCNc1cc(C)c(C#N)c2nc3ccccc3n12 the results were PLCg1 inh -115.1, ADAM10 inh -355.5, PLC-beta3 inh -155.7, ADAM17 inh -107.1, proKLK7 act 6.6 and sPLA2-III inh 5.4.
Screening CCCOc1ccc(NC(=O)CC2C(=O)N(Cc3ccccc3)C(=S)N2Cc2cccs2)cc1 (stereo unspecified) returned PLCg1 inh -2.2, ADAM10 inh 25.7*, PLC-beta3 inh -1.2, ADAM17 inh 13.1*, proKLK7 act -0.5, sPLA2-III inh -19.8, ADAM10 confirm 10.8, ADAM17 ctr 5.3, ADAM10 ctr 30.0* and ADAM17 confirm 16.4*.
For COCCN=c1scc(-c2cc(OC)ccc2OC)n1/N=C/c1c[nH]c2ccccc12 the results were PLCg1 inh -1.5, ADAM10 inh 20.1*, PLC-beta3 inh -0.7, ADAM17 inh 11.0*, proKLK7 act 0.7, sPLA2-III inh -31.1, ADAM10 confirm 17.3, ADAM17 ctr 6.5, ADAM10 ctr 15.6 and ADAM17 confirm 12.2*.
Screening Cc1ccc(S(=O)(=O)N(Cc2ccc(Cl)cc2)c2ccccc2C(=O)NCc2ccco2)cc1 returned PLCg1 inh 4.7, ADAM10 inh 22.3*, PLC-beta3 inh 2.2, ADAM17 inh 10.7*, proKLK7 act -0.2, sPLA2-III inh -17.4, ADAM10 confirm 6.5, ADAM17 ctr 2.0, ADAM10 ctr 19.4 and ADAM17 confirm 11.8*.

From PubChem
